Among the data in PubChem BioAssay (NCI) are growth values, retold here.

Compounds without any hit were thinned out: in the full panel of roughly 83,000, 20% have a hit.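 Assay: single dose, 48 h. Readout: percent growth (0 = no net growth; negative = cell death). Active: <10.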 Values without a mark were called inactive. The source made the active and inactive calls.

Holding throughout (assay): NCI-60 one-dose screen, 48 h (100 = growth as untreated, 0 = no growth, -100 = all killed)
Conditions in all cases: 10 µM unless noted

The subject of experiment [1] is T-47D breast.
Experiment [2] has as its system BT-549 breast.
Experiment [3] deals with MDA-MB-435 melanoma.
The test system of experiment [4] is SW-620 colon.
Experiment [5] deals with MCF7 breast.
Experiment [6] concerns HCT-116 colon.
Experiment [7] concerns HCC-2998 colon.
Experiment [8] relates to KM12 colon.

Turning to `O=C(N=c1oc2ccccc2cc1-c1cc2ccccc2[nH]1)c1ccc(Cl)cc1`, the growth is 47.5% in experiment [1]; 76% in experiment [2]; 96.4% in experiment [3]; 25.1% in experiment [4]; 30.4% in experiment [5]; 20% in experiment [6]. For the same compound, the results for the growth in experiment [7] and in experiment [8] were 81.9% and 29.1%, respectively.
Take `O=C(CSc1nnc(-c2ccc(NC(=O)c3cccnc3)cc2)o1)Nc1cccc(Br)c1`: the growth in experiment [1] was 56.5%; in experiment [2], 109%; in experiment [3], 94.3%; in experiment [4], 96.8%; in experiment [5] it was 90.3%; in experiment [6] it was 58.7%. The results for the growth in experiment [7] and in experiment [8] were 106% and 105%, respectively.
With `CC(=O)N1N=C(c2ccc(Nc3nc(Nc4ccc(F)cc4)nc(Nc4ccc(F)cc4)n3)cc2)CC1c1cccc([N+](=O)[O-])c1` (configuration not stated), the growth is 80.3% in experiment [1]; 102% in experiment [2]; 111% in experiment [3]; 96.9% in experiment [4]; 88.3% in experiment [5]; 92.9% in experiment [6]. The results for the growth in experiment [7] and in experiment [8] were 54% and 104%, respectively.
Turning to `Fc1c[c-]c(-c2ccccn2)c(F)c1.[CH3-].[Pt+2].c1ccc(P(C[PH+](c2ccccc2)c2ccccc2)c2ccccc2)cc1`, the growth in experiment [1] was -5.03% (active); in experiment [2], -28.1% (active); in experiment [3] it was -51.8% (active); in experiment [4], -63.5% (active); in experiment [5], 6.04% (active); in experiment [6] it was -66% (active). The growth is -27.5% (active) in experiment [7] and -40.6% (active) in experiment [8].
Take `Cc1nc2c(c(N3CCCc4ccccc43)n1)CCC2`: the growth is 45.3% in experiment [1]; -12.1% (active) in experiment [2]; 1.15% (active) in experiment [3]; 22.5% in experiment [4]; 14.6% in experiment [5]; -17% (active) in experiment [6]. For the same compound, the values for the growth in experiment [7] and in experiment [8] were 18.3% and 0.58% (active), respectively.
`C=CCSc1nc2ccccc2cc1/C=N/O`: the growth in experiment [1] is 67.6%; in experiment [2], 85.6%; in experiment [3] it was 95.1%; in experiment [4], 87%; in experiment [5], 78%; in experiment [6] it was 78.8%. The growth in experiment [7] was 93.9%; in experiment [8] it was 89.5%.
On to `CNc1ccc(NC)c2c1C(=O)c1ccccc1C2=O`, for which the growth was 37.3% in experiment [1]; 75.7% in experiment [2]; 110% in experiment [3]; 92.4% in experiment [4]; 16% in experiment [5]; 78% in experiment [6]. The growth in experiment [7] is 72.3%; in experiment [8], 64.4%.
On to `Cc1cc(NCc2cc(Nc3ccnc4cc(Cl)ccc34)ccc2F)nc(Cl)n1`, for which the growth in experiment [1] was 28%; in experiment [2], 54.6%; in experiment [3], 37%; in experiment [4], 57%; in experiment [5], 30%; in experiment [6] it was 30.5%. For the same compound, the growth in experiment [7] is 63.2%; in experiment [8] it was 64.7%.
For `Cc1ccc(-c2cc(-c3ccccc3C)[nH]c(=O)c2C#N)s1`, the growth in experiment [1] was 86.5%; in experiment [2] it was 79.4%; in experiment [3], 94.9%; in experiment [4], 95.6%; in experiment [5] it was 89%; in experiment [6], 91.8%. The growth is 111% in experiment [7] and 95.3% in experiment [8].
For the compound `COc1ccc2oc3c(C)c4c(c(C)c3c2c1)C(=O)N(Cc1ccccc1)C4=O`, the growth in experiment [1] is 95%; in experiment [2], 96.1%; in experiment [3] it was 99.2%; in experiment [4], 78.3%; in experiment [5], 95.5%; in experiment [6] it was 65.5%. In addition, the values for the growth in experiment [7] and in experiment [8] were 102% and 97.4%, respectively.
Take `O=c1c2cc(F)ccc2sc2c(Nc3cccnc3)nc3ccccc3c12`: the growth in experiment [1] was 84.7%; in experiment [2], 98.7%; in experiment [3], 99.1%; in experiment [4], 85.6%; in experiment [5], 55.1%; in experiment [6], 61.5%. The growth in experiment [7] is 94.1%; in experiment [8], 89.2%.
Take `COc1ccc(-c2cc(-c3cc(OC)ccc3OC)nc(SCC(=O)c3ccccc3)c2C#N)cc1`: the growth in experiment [1] is 80.8%; in experiment [2], 109%; in experiment [3] it was 103%; in experiment [4], 98.6%; in experiment [5] it was 98.3%; in experiment [6], 88.5%. The values for the growth in experiment [7] and in experiment [8] were 108% and 96.8%, respectively.
On to `COc1cc(C2CC(=O)Nc3c2c(C)nn3-c2nc3ccccc3[nH]2)c(OC)c2c1OCO2` (configuration not stated), for which the growth in experiment [1] was 67.2%; in experiment [2], 76%; in experiment [3], -20.2% (active); in experiment [4], 47.1%; in experiment [5], 45.3%; in experiment [6], 61.6%. In addition, the growth is 97.5% in experiment [7] and 52.1% in experiment [8].
For the compound `Fc1ccc(CNc2c3ccccc3nc3ccccc23)cc1F`, the growth in experiment [1] was 47.9%; in experiment [2], 68.2%; in experiment [3], 49.2%; in experiment [4] it was 23.7%; in experiment [5], 12.9%; in experiment [6], 8.18% (active). Moreover, the growth is 2.15% (active) in experiment [7] and 53.3% in experiment [8].
